Where a name gives a salt, the structure may show the parent alone. ± gives the uncertainty stated by the source.
System: Caenorhabditis elegans N2
Assay: food intake (mean delta OD600 / animal over 72 h) with 50 uM loxapine co-treatment (OD600 units per animal); higher = more food eaten (less suppression of loxapine-induced hyperphagia)
Details: first compound 33 µM, loxapine concentration 50 µM
Procedure: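 C. elegans N2 adults (FUDR-sterilised, day 1) in 96-well plates fed gamma-irradiated bacteria. Each library drug (MedChemExpress FDA-approved library) at 33 uM was combined with loxapine at 50 uM. Food intake was measured as bacterial clearance: the change in OD600 from day 1 to 72 h, normalised per animal (mean over 14-21 wells of about 10-12 worms). Drugs flagged for bacterial lysis or sickness were excluded by the authors.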

`Cc1cc(C2CCCCC2)n(O)c(=O)c1` [ciclopirox] + CN1CCN(C2=Nc3ccccc3Oc3ccc(Cl)cc32)CC1 [loxapine] and `C#C[C@]1(O)CC[C@H]2[C@@H]3CCc4cc(OC)ccc4[C@H]3CC[C@@]21C` [mestranol] + CN1CCN(C2=Nc3ccccc3Oc3ccc(Cl)cc32)CC1 [loxapine] are within error of each other in food intake: 0.0218 ± 0.0041 for the first, 0.0204 ± 0.0018 for the second.

`COC(=O)/C=C/C(=O)OC` [dimethyl fumarate] + CN1CCN(C2=Nc3ccccc3Oc3ccc(Cl)cc32)CC1 [loxapine] and `CCOC(=O)/C=C(C)/C=C/C=C(C)/C=C/c1c(C)cc(OC)c(C)c1C` [etretinate] + CN1CCN(C2=Nc3ccccc3Oc3ccc(Cl)cc32)CC1 [loxapine] are within error of each other in food intake: 0.0218 ± 0.0043 for the first, 0.0213 ± 0.0039 for the second.

`CCOCC(O)COc1ccc(NC(=O)CC[S+](C)C)cc1` (stereo not drawn) [Suplatast (tosilate)] + CN1CCN(C2=Nc3ccccc3Oc3ccc(Cl)cc32)CC1 [loxapine] and `CC(C)(C)C(=O)OCOP(=O)(COCCn1cnc2c(N)ncnc21)OCOC(=O)C(C)(C)C` [Adefovir dipivoxil] + CN1CCN(C2=Nc3ccccc3Oc3ccc(Cl)cc32)CC1 [loxapine] are within error of each other in food intake: 0.0232 ± 0.0036 for the first, 0.0231 ± 0.0029 for the second.

`FC(F)(F)C(Cl)Br` (stereo not drawn) [halothane] + CN1CCN(C2=Nc3ccccc3Oc3ccc(Cl)cc32)CC1 [loxapine] and `C[C@@H]1CCN(C(=O)CC#N)C[C@@H]1N(C)c1ncnc2[nH]ccc12` [tofacitinib (citrate)] + CN1CCN(C2=Nc3ccccc3Oc3ccc(Cl)cc32)CC1 [loxapine] are the same in food intake: 0.0227 ± 0.0031 for the first, 0.0227 ± 0.0047 for the second.
